A selection: hits, their analogues and other compounds. The true share with any hit is near 19%.
HT1080NT lethal: kills 2HG-producing HT-1080-NT fibrosarcoma cells; HT-1080-NT fibrosarcoma viability, CellTiter-Glo ATP luminescence, 48 h; Potency, µM (doses to about 46.1 µM), without a hit: top-dose activity, negative = less viability, most hits filed as cytotoxic; 360,000 compounds, 1.6% hits; AID 686970;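 further: NT is the 2HG producing partner of a matched IDH1 knockdown line; 0% = DMSO-treated cells and -100% = media-only wells without cells; nearly all actives have a fitted effect of over 55% in size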
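Viability of the 2HG-overproducing fibrosarcoma line after 48 hours of compound exposure at 37 degrees C was determined by luminescence with CellTiter-Glo, and concentration-effect curves were then fitted and categorized.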
KB-3-1 cytotox: kills parental KB-3-1 adenocarcinoma cells; Potency, µM (titrated, usually from 46.1 µM), most hits filed as cytotoxic; 400,000 compounds, 1.4% hits; KB-3-1 viability, CellTiter-Glo ATP luminescence, 72 h; further: nearly all actives have a fitted effect of over 60% in size
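72 h, 37 °C compound treatment of KB-3-1 parental cells; CellTiter-Glo added, 10 min, luminescence read. Data corrected against DMSO-only plates and normalized before curve fitting.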
HT1080 IDH1KD tx: kills HT-1080 cells with IDH1 knockdown; Potency, µM (highest dose often 46.1 µM), for inactives: top-dose activity, negative = toxicity, hits mostly cytotoxic; AID 686971; 360,000 compounds, 2% hits; HT-1080 IDH1 knockdown viability, ATP luminescence, 48 h;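 further: 0% = DMSO wells and -100% = cell-free medium wells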
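Viability of IDH1-knockdown HT-1080 fibrosarcoma cells was assessed by CellTiter-Glo after 48 h at 37 °C with titrated compound; concentration-effect curves were classified by fit quality and response size.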
DT40 TDP1 CPT: growth inhibition of DT40 Tdp1-/-;hTDP1 cells with camptothecin (screen for TDP1 inhibitors) | Potency, µM (series often up to 46.2 µM), for inactives: top-dose activity change, negative = growth inhibition, hits mostly inhibitors | chicken DT40 Tdp1-/-;hTDP1 cells + 20 nM CPT, ATP luminescence, 48 h | AID 686979 | 420,000 compounds, 12% hits; further: nearly all actives have a fitted effect of over 55% in size
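Chicken DT40 Tdp1-/- cells stably complemented with human TDP1 were seeded at 400 cells/well in medium containing 20 nM camptothecin, exposed to pin-transferred compounds, and grown at 37 °C for at least 48 hr. Viability was read as ATP luminescence.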
KB-V1 MDR tox: KB-V1 MDR subline cytotoxicity. KB-V1 MDR cells viability, CellTiter-Glo, 72 h. AID 1347076. Potency, µM (highest dose often 46.1 µM), actives largely listed as cytotoxic. 400,000 compounds, 3.4% hits; further: nearly all actives have a fitted effect of over 60% in size
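Following 72 h at 37 degrees C with compound, KB-V1 cell viability was read by CellTiter-Glo luminescence, medium being phenol-red-free DMEM plus 10% FBS; concentration-response parameters came from normalized, curve-fitted qHTS data.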
TDP1 cell noCPT: qHTS for Inhibitors of human tyrosyl-DNA phosphodiesterase 1 (TDP1): qHTS in cells in absence of CPT. DT40 Tdp1-/- hTDP1 cells, no CPT, ATP luminescence, 48 h. Potency, µM (series often up to 46.2 µM), inactives show top-dose activity change, negative = growth inhibition, usual class: inhibitors. 420,000 compounds, 15% hits; further: nearly all actives have a fitted effect of over 55% in size
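Cells were dispensed at 400 per well, compounds added by pin tool, plates incubated ≥48 hr at 37 °C, then CellTiter-Glo added for 30 min at room temperature before luminescence reading. Line: DT40 Tdp1-/- complemented with hTDP1; camptothecin omitted.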
Active calls of the source: *. The call rests on the fitted dose curve; in most records, active means well fitted curve in the direction sought with a large enough effect; inconclusive means small, poorly fitted or top-dose-only effect, or another doubt; inactive means no such curve, though single readings can be large; an effect the other way counts as inactive or inconclusive. Unless noted, on the % scale 0 is the no-effect control and ±100 the full control effect; potency means the concentration at half of the fitted maximal effect.

Screening Cc1cc(C)c2oc(C(=O)Nc3c(C(=O)c4ccccc4)oc4ccccc34)cc(=O)c2c1 returned KB-3-1 cytotox inactive, DT40 TDP1 CPT 14%, KB-V1 MDR tox inactive and TDP1 cell noCPT -21%.
Screening COc1ccc(NS(=O)(=O)c2ccc(-c3coc(C)n3)cc2)cc1OC returned HT1080NT lethal 3%, KB-3-1 cytotox inconclusive, HT1080 IDH1KD tx 0%, DT40 TDP1 CPT 4.1µM*, KB-V1 MDR tox inactive and TDP1 cell noCPT 2.1µM*.
Screening CCOc1cc(NS(=O)(=O)c2ccc(NC(C)=O)cc2)c(OCC)cc1NC(=O)C(C)C returned HT1080NT lethal -6%, KB-3-1 cytotox inactive, HT1080 IDH1KD tx inconclusive, DT40 TDP1 CPT inconclusive, KB-V1 MDR tox inconclusive and TDP1 cell noCPT -23%.
`COc1cccc(Nc2nnc(-c3cc4ccc(O)cc4oc3=O)s2)c1` gave DT40 TDP1 CPT inconclusive and TDP1 cell noCPT 23µM*.
CCOc1cc(C=O)ccc1OCC(=O)NC(C)(C)C was read as HT1080NT lethal 2%, KB-3-1 cytotox inactive, HT1080 IDH1KD tx 0%, DT40 TDP1 CPT 1%, KB-V1 MDR tox inactive and TDP1 cell noCPT 7%.
`COc1ccccc1-c1ccc(Nc2cccc(C(C)=O)c2)nn1` gave HT1080NT lethal -2%, KB-3-1 cytotox inactive, HT1080 IDH1KD tx -25%, DT40 TDP1 CPT inconclusive, KB-V1 MDR tox 13µM* and TDP1 cell noCPT -19%.
Cc1ccc(N(C(C)C(=O)Nc2ccc3c(c2)OCO3)S(C)(=O)=O)cc1 (stereo unspecified) was read as HT1080NT lethal 13%, KB-3-1 cytotox inactive, HT1080 IDH1KD tx 13%, DT40 TDP1 CPT 13µM*, KB-V1 MDR tox inactive and TDP1 cell noCPT 21µM*.
C/C(=N\NC1=NCCN1)c1ccccc1 was read as HT1080NT lethal 1%, KB-3-1 cytotox inactive, HT1080 IDH1KD tx 3%, DT40 TDP1 CPT 5%, KB-V1 MDR tox inactive and TDP1 cell noCPT inconclusive.
Fc1cc2ncn(Cc3ccccc3)c2cc1F was read as HT1080NT lethal -1%, KB-3-1 cytotox inactive, HT1080 IDH1KD tx 2%, DT40 TDP1 CPT 5%, KB-V1 MDR tox inactive and TDP1 cell noCPT -9%.
Screening O=C(C(=O)N1CCCCC1)c1c(-c2ccccc2)[nH]c2ccccc12 returned HT1080NT lethal 15%, KB-3-1 cytotox inactive, HT1080 IDH1KD tx 26%, DT40 TDP1 CPT 4%, KB-V1 MDR tox inactive and TDP1 cell noCPT -22%.
Screening Cc1ccc(OC(=O)N(C)C[C@@H]2OCc3cn(nn3)CCCC(=O)N([C@@H](C)CO)C[C@H]2C)cc1 returned HT1080NT lethal 3%, KB-3-1 cytotox inactive, HT1080 IDH1KD tx 5%, DT40 TDP1 CPT -13%, KB-V1 MDR tox inactive and TDP1 cell noCPT inconclusive.
`CCN1CCN(c2nc(Nc3cccc(OC)c3)nc(N)c2[N+](=O)[O-])CC1` gave HT1080NT lethal inconclusive, KB-3-1 cytotox inconclusive, HT1080 IDH1KD tx inconclusive, DT40 TDP1 CPT 13µM*, KB-V1 MDR tox inactive and TDP1 cell noCPT 9.2µM*.
O=C(Nc1nc2c(F)cccc2s1)C1CC1 was read as HT1080NT lethal 13%, KB-3-1 cytotox inactive, HT1080 IDH1KD tx -1%, DT40 TDP1 CPT -6%, KB-V1 MDR tox inactive and TDP1 cell noCPT -12%.
For Cc1csc2nc(CSc3ccc(Cl)cc3)cn12 the results were HT1080NT lethal -1%, KB-3-1 cytotox inactive, HT1080 IDH1KD tx -7%, DT40 TDP1 CPT inconclusive, KB-V1 MDR tox inactive and TDP1 cell noCPT 23µM*.
Screening COc1ccc(OC)c(CCNC(=O)c2cc3c(=O)n(C)c4ccccc4c3n2C)c1 returned KB-3-1 cytotox inactive, DT40 TDP1 CPT inconclusive, KB-V1 MDR tox inactive and TDP1 cell noCPT 23µM*.
For CCOc1ccc(NS(=O)(=O)c2ccc(C(=O)N(C)CC(=O)Nc3ccc(C)cc3)cc2)cc1 the results were HT1080NT lethal -6%, KB-3-1 cytotox inactive, HT1080 IDH1KD tx 2%, DT40 TDP1 CPT inconclusive, KB-V1 MDR tox inactive and TDP1 cell noCPT 16µM*.
`COc1ccc(NC(=O)CCN2CCN(CCO)CC2)c(OC)c1` gave KB-3-1 cytotox inactive, DT40 TDP1 CPT -10%, KB-V1 MDR tox inactive and TDP1 cell noCPT -11%.
Screening CCCN(CC(=O)Nc1ccc(F)c(F)c1F)CC(=O)Nc1c(Cl)cccc1Cl returned HT1080NT lethal 3%, KB-3-1 cytotox inactive, HT1080 IDH1KD tx 3%, DT40 TDP1 CPT 10µM*, KB-V1 MDR tox 18µM* and TDP1 cell noCPT 4.1µM*.
Screening Cc1c2cnn(CC(=O)NC(C)C)c(=O)c2c(C)n1Cc1ccccc1Cl returned KB-3-1 cytotox inactive, DT40 TDP1 CPT inconclusive, KB-V1 MDR tox inactive and TDP1 cell noCPT inconclusive.
N#C/C(=C(/O)COC(=O)CCC1CCCCC1)c1nc2ccccc2[nH]1 was read as HT1080NT lethal -1%, KB-3-1 cytotox inconclusive, HT1080 IDH1KD tx 0%, DT40 TDP1 CPT 5.2µM*, KB-V1 MDR tox inactive and TDP1 cell noCPT 4.1µM*.
`Nc1cc2c(cc1Cl)-c1ccc(Cl)cc1C2` gave HT1080NT lethal -9%, KB-3-1 cytotox inactive, HT1080 IDH1KD tx -21%, DT40 TDP1 CPT -7%, KB-V1 MDR tox inactive and TDP1 cell noCPT inconclusive.
`Cc1ccc(OCC(=O)NNC(=O)C2CC(=O)N(c3ccc4c(c3)OCCO4)C2)cc1` (stereo unspecified) gave HT1080NT lethal 1%, KB-3-1 cytotox inactive, HT1080 IDH1KD tx 1%, DT40 TDP1 CPT 9%, KB-V1 MDR tox inactive and TDP1 cell noCPT -4%.
CC(OC(=O)c1ccc(F)cc1)C(=O)Nc1nc(-c2cccc([N+](=O)[O-])c2)cs1 (stereo unspecified) was read as HT1080NT lethal 9%, KB-3-1 cytotox inactive, HT1080 IDH1KD tx 15%, DT40 TDP1 CPT inconclusive, KB-V1 MDR tox 21µM* and TDP1 cell noCPT inconclusive.
`CCCCC1CC2=C(C(=O)OC(C)(C)O2)C(c2cccc3ccccc23)O1` (stereo unspecified) gave HT1080NT lethal inconclusive, KB-3-1 cytotox inactive, HT1080 IDH1KD tx inconclusive, DT40 TDP1 CPT inconclusive, KB-V1 MDR tox inactive and TDP1 cell noCPT 23µM*.

High-throughput results as filed in PubChem.
